Source: PubChem BioAssay (NCI)
Compounds without any hit were thinned out: in the full panel of roughly 83,000, 20% have a hit.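 Testing used 96-well plates and a 48-hour single-concentration exposure. Example: -40 means 40% of the starting cells died.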 Values without a mark were called inactive. Active and inactive are the calls of the source. How the source made its calls: active means growth percent below 10; inactive means the rest.

How the values were obtained:
Test in all cases: NCI-60 one-dose screen, 48 h (100 = growth as untreated, 0 = no growth, -100 = all killed)
Details in all cases: 10 µM unless noted
[1] = system: SR leukemia
[2] = system: RPMI-8226 leukemia
[3] = system: OVCAR-8 ovarian
[4] = system: OVCAR-5 ovarian
[5] = system: OVCAR-4 ovarian
[6] = system: SK-OV-3 ovarian
[7] = system: IGROV1 ovarian
[8] = system: OVCAR-3 ovarian
[9] = system: HS 578T breast
[10] = system: NCI/ADR-RES ovarian

COc1cc(-c2cc3ncccc3c3nc(OCCN(C)C)c4cccnc4c23)cc(OC)c1OC
growth [1]: 8.77% (active) | growth [2]: -7.46% (active) | growth [3]: -5.22% (active) | growth [4]: 44.8% | growth [5]: -43.9% (active) | growth [6]: -10.8% (active) | growth [7]: 9.72% (active) | growth [8]: -25.6% (active) | growth [9]: 14.4% | growth [10]: 5.27% (active)

Clc1ccc(Cn2cc(-c3nc4ccc(Br)nc4n3Cc3ccc(Cl)cc3)c3cccnc32)cc1
growth [1]: 61% | growth [2]: 67.6% | growth [3]: 77.2% | growth [4]: 96.9% | growth [5]: 87.6% | growth [6]: 80.9% | growth [7]: 77.3% | growth [8]: 93.5% | growth [9]: 92.7% | growth [10]: 90.8%

Fc1ccc(NCc2nnc(-c3ccc(Cl)cc3)o2)cc1
growth [1]: 71.1% | growth [2]: 54.1% | growth [3]: 79.9% | growth [4]: 86.9% | growth [5]: 69.2% | growth [6]: 81.5% | growth [7]: 51.6% | growth [8]: 79.6% | growth [9]: 84.6% | growth [10]: 90.6%

COc1ccc(-c2nc(SCC(=O)Nc3ccc(C(C)=O)cc3)[nH]c(=O)c2C#N)cc1
growth [1]: 97.5% | growth [2]: 114% | growth [3]: 91% | growth [4]: 97.3% | growth [5]: 108% | growth [6]: 79.5% | growth [7]: 106% | growth [8]: 108% | growth [9]: 115% | growth [10]: 108%

Cn1cc(-c2csc(-c3cn(CCNC(=O)OC(C)(C)C)c4ccc(F)cc34)n2)c2cccnc21
growth [1]: 65.3% | growth [2]: 34.4% | growth [3]: 37.9% | growth [4]: 95.3% | growth [5]: 43.8% | growth [6]: 96.6% | growth [7]: 49.4% | growth [8]: 75.5% | growth [9]: 84.3% | growth [10]: 43.8%

COc1cccc(-c2nn(-c3ccccc3)cc2-c2ccnc(NCCNS(=O)(=O)c3ccccc3)c2)c1
growth [1]: 12.7% | growth [2]: 19.1% | growth [3]: 27.7% | growth [4]: 72.3% | growth [5]: 39.3% | growth [6]: 43.3% | growth [7]: 33.6% | growth [8]: 42.6% | growth [9]: 46.7% | growth [10]: 23.3%

C=C(C)[C@@H]1CC[C@]2(C)[C@H](CC=C3[C@@H]4CC(C)(C)CC[C@]4(C(=O)OC)CC[C@]32C)[C@@]1(C)CC/C(N)=N/O
growth [1]: 0.151% (active) | growth [2]: 34.9% | growth [3]: 38.4% | growth [4]: 90.4% | growth [5]: 36.4% | growth [6]: 68% | growth [7]: 80.2% | growth [8]: 67.2% | growth [9]: 72.4% | growth [10]: -24.5% (active)

C=C1C(=O)O[C@H]2[C@H]1CC/C(COC(=O)NCc1cc3ccccc3[nH]1)=C\CC[C@@]1(C)O[C@@H]21
growth [1]: -2.88% (active) | growth [2]: -32.8% (active) | growth [3]: 6.1% (active) | growth [4]: 26.2% | growth [5]: -0.221% (active) | growth [6]: 86.7% | growth [7]: -20.5% (active) | growth [8]: -54.4% (active) | growth [9]: 79.3% | growth [10]: 71.4%

COc1ccc(C2NC(=O)Nc3ccccc32)c(OC)c1 (stereo not given)
growth [1]: 91.7% | growth [2]: 108% | growth [3]: 101% | growth [4]: 112% | growth [5]: 105% | growth [6]: 95.3% | growth [7]: 98.2% | growth [8]: 112% | growth [9]: 94.8% | growth [10]: 99%

Cc1cc(N(CCCNc2ccnc3cc(Cl)ccc23)Cc2ccco2)nc(Cl)n1
growth [1]: 21.7% | growth [2]: 18.6% | growth [3]: 41.2% | growth [4]: 69.3% | growth [5]: 54.1% | growth [6]: 58.7% | growth [7]: 51.8% | growth [8]: 66.1% | growth [9]: 75.4% | growth [10]: 45.7%

O=C1c2ccccc2NC(c2cn(-c3ccccc3)nc2-c2cccs2)N1Cc1ccccc1 (stereo not given)
growth [1]: 66.8% | growth [2]: 76.2% | growth [3]: 90.3% | growth [4]: 90% | growth [5]: 87.1% | growth [6]: 84% | growth [7]: 69.3% | growth [8]: 89.3% | growth [9]: 94.3% | growth [10]: 73.2%

COC(=O)CCCCCn1c2ccccc2c2c3c(c4c5ccccc5[nH]c4c21)C(=O)N(O)C3=O
growth [1]: 11.3% | growth [2]: 22.4% | growth [3]: 31.2% | growth [4]: 86.6% | growth [5]: 57.5% | growth [6]: 70.2% | growth [7]: 19.5% | growth [8]: 33.2% | growth [9]: 84.5% | growth [10]: 23.1%

CC(=O)O[C@H]1CC[C@]2(C)[C@H]3CC=C4[C@@H]5[C@H](C)[C@@H](C)CC[C@]5(C(=O)NCCNCCNCCN)CC[C@@]4(C)[C@]3(C)CC[C@H]2C1(C)C
growth [1]: -5.48% (active) | growth [2]: 42.3% | growth [3]: 96% | growth [4]: 96.1% | growth [5]: 95.2% | growth [6]: 106% | growth [7]: 57% | growth [8]: 89.8% | growth [9]: 95.4% | growth [10]: 89.8%

COc1ccc(-c2c(-c3nc4ccc(N5CCOCC5)cc4[nH]3)[nH]c(C)c2C(C)=O)cc1
growth [1]: 47.8% | growth [2]: 3.61% (active) | growth [3]: 50.5% | growth [4]: 48.2% | growth [5]: 45.1% | growth [6]: 27.7% | growth [7]: 23.8% | growth [8]: 46% | growth [9]: 22.3% | growth [10]: 38.7%

Cc1cc(N2CCOCC2)nc(N(CCCNc2ccnc3cc(Cl)ccc23)Cc2ccco2)n1
growth [1]: -11.4% (active) | growth [2]: 19.4% | growth [3]: 46.3% | growth [4]: 38.9% | growth [5]: 50.4% | growth [6]: 50.1% | growth [7]: 10.9% | growth [8]: 2.02% (active) | growth [9]: 69.5% | growth [10]: 12.1%

NCCn1cc(-c2nc(-c3c[nH]c4ncccc34)cs2)c2cc(Br)ccc21
growth [1]: 15.2% | growth [2]: 43.3% | growth [3]: 91.6% | growth [4]: 89.4% | growth [5]: 54.7% | growth [6]: 90.8% | growth [7]: 43.6% | growth [8]: 82.4% | growth [9]: 83.1% | growth [10]: 90%

N#CC1c2ccccc2-c2ccccc2N1C(=O)c1ccccc1 (stereo not given)
growth [1]: 65.2% | growth [2]: 26.4% | growth [3]: 22.3% | growth [4]: 41.8% | growth [5]: 38.1% | growth [6]: 54.3% | growth [7]: 24.2% | growth [8]: -8.36% (active) | growth [9]: 7.52% (active) | growth [10]: -47.4% (active)

CCCNc1nc(N(C)O)nc(N(C)O)n1
growth [1]: 32.1% | growth [2]: 38.1% | growth [3]: 26.5% | growth [4]: 64% | growth [5]: 19.2% | growth [6]: 45.2% | growth [7]: 36.9% | growth [8]: -10.6% (active) | growth [9]: 71% | growth [10]: 16.9%

Cc1ccc2c(c1)c1nc3cc(C)c(C)cc3nc1n2CCN(C)C
growth [1]: 6.5% (active) | growth [2]: 1.96% (active) | growth [3]: 18.4% | growth [4]: 20.5% | growth [5]: 33.1% | growth [6]: 30.9% | growth [7]: 6.96% (active) | growth [8]: 29.7% | growth [9]: 50.1% | growth [10]: 12.8%

Cn1c2ccccc2c2c3c(c4c5cccnc5[nH]c4c21)C(=O)N(O)C3=O
growth [1]: 11.4% | growth [2]: 39.6% | growth [3]: 45.5% | growth [4]: 104% | growth [5]: 71.3% | growth [6]: 37.5% | growth [7]: 45.1% | growth [8]: 54.7% | growth [9]: 110% | growth [10]: 57.2%

CC(C)=CCC[C@](C)(O)[C@H]1CC[C@]2(C)[C@@H]1CC[C@@H]1[C@@]3(C)C/C(=C/c4cccc([N+](=O)[O-])c4)C(=O)C(C)(C)[C@@H]3CC[C@]12C
growth [1]: 72.7% | growth [2]: 59.9% | growth [3]: 77.5% | growth [4]: 94.1% | growth [5]: 82.5% | growth [6]: 109% | growth [7]: 107% | growth [8]: 89.7% | growth [9]: 93.3% | growth [10]: 101%

C=C(C)[C@@H]1CC[C@]2(C=O)CC[C@]3(C)[C@H](CC[C@@H]4[C@@]5(C)C/C(=C/c6cccnc6)C(=O)C(C)(C)[C@@H]5CC[C@]43C)[C@@H]12
growth [1]: 40.6% | growth [2]: 35.5% | growth [3]: 63.5% | growth [4]: 128% | growth [5]: 64.6% | growth [6]: 117% | growth [7]: -31.2% (active) | growth [8]: 74.3% | growth [9]: 87.4% | growth [10]: 78.5%

O=C(NO)c1ccc(Cn2c(=O)n(-c3ccccc3)c(=O)c3ccccc32)cc1
growth [1]: 7.9% (active) | growth [2]: 14.8% | growth [3]: -6.49% (active) | growth [4]: 62.2% | growth [5]: 18.7% | growth [6]: 26.3% | growth [7]: 33.5% | growth [8]: 24.2% | growth [9]: 57.8% | growth [10]: 101%

NC1(N)C=CC2=C(C=C1)C1(N)C3=C(C=CC(N)(N)C=C3)N2C2(N)C3=C(C=CC(N)(N)C=C3)N1C1=C2C=CC(N)(N)C=C1
growth [1]: 79.2% | growth [2]: 18.6% | growth [3]: 90.5% | growth [4]: 105% | growth [5]: 90.7% | growth [6]: 102% | growth [7]: 94.8% | growth [8]: 97.8% | growth [9]: 81.6% | growth [10]: 82.9%

Oc1cccc2ccc(N/N=C/c3cc(CN4CCCCC4)c(O)c4ncccc34)nc12
growth [1]: -12.7% (active) | growth [2]: 0.883% (active) | growth [3]: 8.27% (active) | growth [4]: 36.4% | growth [5]: 8.09% (active) | growth [6]: -30.5% (active) | growth [7]: 14.3% | growth [8]: 7.62% (active) | growth [9]: 17.1% | growth [10]: 8.58% (active)
